The list is not random: actives were taken first. Their share in the collection is about 0.9%.
RXFP1 antagonist: qHTS Assay for Antagonists of the Relaxin Receptor RXFP1. HEK293-RXFP1, relaxin-stimulated cAMP HTRF, 30 min; stronger effect = lower value. Relaxin receptor 1 (Homo sapiens), Q9HBX9. activity change, negative = inhibition, % at 57.5 µM. 350,000 compounds, 0.59% hits;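 active means activity change of -60% or lower, but not beyond a set lower limit; inconclusive means change between -60% and -40%, or beyond the set limit; inactive means change above -40%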; further: on the % scale 0 is the no-effect control and ±100 the full control effect
Target sequence (Q9HBX9 whole entry, looked up): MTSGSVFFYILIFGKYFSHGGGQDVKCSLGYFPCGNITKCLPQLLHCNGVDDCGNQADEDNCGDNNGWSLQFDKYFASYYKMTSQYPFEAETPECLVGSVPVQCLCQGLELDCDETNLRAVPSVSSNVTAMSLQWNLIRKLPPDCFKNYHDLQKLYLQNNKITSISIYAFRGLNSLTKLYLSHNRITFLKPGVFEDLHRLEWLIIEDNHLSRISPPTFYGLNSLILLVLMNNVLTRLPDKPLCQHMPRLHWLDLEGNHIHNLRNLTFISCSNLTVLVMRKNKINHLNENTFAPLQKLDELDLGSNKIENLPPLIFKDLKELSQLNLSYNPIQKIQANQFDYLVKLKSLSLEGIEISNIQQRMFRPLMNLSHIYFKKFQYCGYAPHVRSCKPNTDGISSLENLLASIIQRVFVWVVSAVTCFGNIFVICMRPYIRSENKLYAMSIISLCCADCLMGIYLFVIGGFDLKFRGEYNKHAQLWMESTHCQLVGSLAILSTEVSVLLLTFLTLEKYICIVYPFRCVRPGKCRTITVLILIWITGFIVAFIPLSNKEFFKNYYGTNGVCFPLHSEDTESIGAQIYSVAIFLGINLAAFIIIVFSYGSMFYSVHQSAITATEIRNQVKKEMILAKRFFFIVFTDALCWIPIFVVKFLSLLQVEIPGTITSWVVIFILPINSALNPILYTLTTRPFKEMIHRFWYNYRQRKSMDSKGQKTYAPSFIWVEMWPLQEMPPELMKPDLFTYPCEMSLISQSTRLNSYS
RXFP1 agonist: qHTS Assay for Agonists of the Relaxin Receptor RXFP1. 370,000 compounds, 0.3% hits. HEK293T-RXFP1 cAMP TR-FRET, 30 min; response scale: percent of porcine relaxin response, buffer zero. Potency, µM (series often up to 57.5 µM), without a hit: top-dose activation, usual class: activators; active means well fitted activation curve with a large enough effect; inconclusive means small, poorly fitted or top-dose-only effect; further: potency means the concentration at half of the fitted maximal effect; on the % scale 0 is the no-effect control and ±100 the full control effect; nearly all actives have a fitted effect of over 60% in size
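Agonist response is measured as cAMP accumulation in an RXFP1-transfected HEK293T line under PDE4 inhibition. Values are scaled between buffer-only and 29 nM porcine relaxin, and EC50s come from standard Hill equation fits.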
gsp antag: qHTS for Antagonists of gsp, the Etiologic Mutation Responsible for Fibrous Dysplasia/McCune-Albright Syndrome: qHTS | Potency, µM (series often up to 76.9 µM), inactives show top-dose activity change, negative = inhibition, actives largely listed as inhibitors | 340,000 compounds, 0.4% hits | gsp-mutant cells, cAMP HTRF, 30 min | AID 624288, 2012; calls by dose curve; cell line not stated here;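 further: intracellular cAMP measured with PDE inhibitor Ro 20-1724 present during compound exposure; potency means the concentration at half of the fitted maximal effect; on the % scale 0 is the no-effect control and ±100 the full control effect; nearly all actives have a fitted effect of over 65% in size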
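Cells in G418 medium, seeded 16-24 h, 37C; buffer exchange to DPBS + 1 mM CaCl2, 0.5 mM MgCl2, 0.05% BSA; cpds in DMSO + […] (300 uM stock), 30 min 37C; HTRF cAMP detection.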
gsp ag: qHTS for Agonist of gsp, the Etiologic Mutation Responsible for Fibrous Dysplasia/McCune-Albright Syndrome: qHTS. gsp mutant cells, cAMP HTRF, 30 min. Potency, µM (doses to about 76.9 µM), for inactives: at the highest dose activation (cAMP increase), actives largely listed as activators. 340,000 compounds, 0.13% hits. AID 624287, 2012; active means well fitted activation curve with a large enough effect; inconclusive means small, poorly fitted or top-dose-only effect, or another doubt; inactive means no such curve, though single readings can be large or run the other way; cell line not stated here;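 further: phosphodiesterase inhibitor Ro 20-1724 added with compounds to block cAMP breakdown; potency means the concentration at half of the fitted maximal effect; nearly all actives have a fitted effect of over 60% in size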
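Cells in DMEM/10% FBS with G418 were pretreated with compounds in DMSO plus […] (300 uM stock) for 30 min at 37C. cAMP was measured by HTRF (cAMP-d2 plus anti-cAMP antibody-K) after 30 min at room temperature.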
Starred values were filed as active, the others as inactive; ? = inconclusive; . = no result given; ! = repeats disagree; [ ] = another dose, or the depositor's remark.

SMILES | RXFP1 antagonist | RXFP1 agonist | gsp antag | gsp ag
O=C(CCCn1c(=S)[nH]c2cc3c(cc2c1=O)OCO3)NC1CC1 | -72* | 4% | 16% | 0%
Cc1ccc(NCc2nc3ccccc3n2CCOc2ccccc2)cc1 | -62*! | 5% | -9% | -2%
Cc1ccc(S(=O)(=O)N2CCOCC2)cc1NC(=O)c1cc([N+](=O)[O-])ccc1N1CCOCC1 | -7 | 12% | 7% | 11µM*
O=C1/C(=C/c2ccc(C(=O)O)cc2)CCC/C1=C\c1ccc(C(=O)O)cc1 | . | 1% | 4% | -2%
Cc1ccc(S(=O)(=O)N2CCN(C(=O)CN3C(=O)NC4(CCCCC4)C3=O)CC2)c(C)c1 | -61* | 1% | 9% | 8%[15.4 µM]
Cc1ccc(-c2nonc2NC(=O)c2ccc(F)cc2)cc1C | -8 | ? | . | .
Cc1cc(C)n(-c2cc(C(C)(C)C)nc3c(-c4ccc(Cl)cc4)cnn23)n1 | -10 | 0% | -6% | -49%
CC(C)c1ccc(NC(=O)c2cnn(-c3ccccc3)c2NC(=O)c2ccco2)cc1 | -18 | 0% | 40µM* | ?
COC(=O)c1c(-c2ccc(OC)cc2)sc2ccccc12 | . | 3% | . | .
CCc1ccc(CN(C)CC(=O)Nc2ccc3c(c2)CCC3)cc1 | -5 | -1% | 1% | -4%
O=[N+]([O-])c1cccc(NC2=NCCC2)c1 | -64* | 1% | 19% | 0%[15.4 µM]
Cc1ccc(/C=N/n2c(COc3ccccc3)n[nH]c2=S)cc1 | -2 | 0% | -20% | 23%
Cc1cnc(NC(=O)Cc2ccccc2Cl)s1 | -64* | 2% | 6% | -39%
Cc1cccc(Nc2nc3c(s2)CCCC3)c1 | -22 | 7% | -7% | -21%
O=Cc1cc(N=Nc2ccccc2Cl)ccc1O | -65* | -2% | ? | -17%
COc1ccc(Cn2c(-c3ccc(C)cc3)nc3c(c(=O)c4ccccc4n3C)c2=O)cc1 | 2 | 4% | 25µM* | -7%
CCN(CC)c1ccc(/C=C2\SC(=O)N(C(C)C)C2=O)o1 | -83* | -1% | 0% | -2%[15.4 µM]
C/C(N)=C(/C#N)C(=O)CSc1nn(-c2ccc(Cl)cc2)c(=S)s1 | -5 | 10% | 50µM* | -9%
O=C(CSc1nc(-c2ccc(F)cc2)[nH]c1-c1ccc(F)cc1)Nc1ccc2c(c1)OCO2 | -60* | 2% | . | .
CCCCNC(=O)CCCCn1c(=S)[nH]c2c([nH]c3ccc(OC)cc32)c1=O | -19 | 3% | 0% | 21%
COc1ccc(-c2nn(-c3ccccc3)cc2/C=C2/SC(=S)N(CCC(=O)O)C2=O)cc1 | -6 | 1% | 32µM* | -5%[15.4 µM]
O=C(Cc1ccc(Cl)cc1)N/N=C/c1ccccc1 | 23 | 0% | 6% | 6%
Cc1nn(-c2ccccc2)c(C)c1C(=O)OCC(=O)Nc1ccccc1F | 2 | 0% | -9% | -28%
CCCN1C(=O)/C(=C/c2c(NCCCOCC)nc3c(C)cccn3c2=O)SC1=S | 5 | 1% | 3% | -2%
CCOc1cc(NC(C)=O)ccc1C(=O)OC | 2 | . | . | .
SMILES | RXFP1 antagonist | RXFP1 agonist | gsp antag | gsp ag
Cc1ccc(Cl)cc1N1CCN(C(=O)Cn2cnc3nc4c(cc3c2=O)CCCC4)CC1 | -68* | 3% | . | .
O=C1C(=O)N(Cc2cccnc2)C(c2ccc(Br)cc2)/C1=C(\O)c1ccc2c(c1)OCCO2 (centres undefined) | 0 | ? | 12% | 8.9µM*
COc1ccc(OC)c(/C=C2\SC(=S)N(NS(=O)(=O)c3ccccc3)C2=O)c1 | 0 | 1% | 18µM* | ?
Cc1nn(-c2ccc(F)cc2)c(Cl)c1/C=C(/CC(=O)O)c1nc2ccccc2s1 | 4 | . | -20% | -21%
CCOC(=O)c1ccc(NC(=O)c2csc3c2CCCC3)cc1 | -93* | -2% | . | .
CC1(C)CC(=O)C2=C(C1)N1C(=C(C#N)C2c2ccc(Cl)cc2)N=C(N)c2ccccc21 (centres undefined) | ? | 1% | 35µM* | -1%
O=C1C(SCCO)=C(SCCO)C(=O)c2ccccc21 | . | -3% | 35µM* | .
Cc1cccc(N2CCN(C(=O)c3ccc(CS(=O)Cc4ccc(Cl)cc4)o3)CC2)c1C (centres undefined) | -78* | 0% | -25% | 11%
O=C(CCCN1CCN(c2ccc(F)cc2)CC1)NC1c2ccccc2CSc2ccccc21 (centres undefined) | -27 | . | . | .
Cc1ccc(C(C)C)c(OCc2ccc(C(=O)N/N=C/c3ccc(O)cc3O)cc2)c1 | -15 | 0% | 3% | -4%
O=C(C=Cc1ccccc1O)c1ccccc1O | -66* | . | -8% | -34%
CC(C)=NNc1nc(-c2ccccc2)cs1 | -3 | 0% | 12% | -11%
O=C(COC(=O)COc1ccc(Cl)cc1Cl)NC1CCCCCC1 | 6 | 1% | 3% | -29%
CCCC(=O)N(C1CC(C)C(C#N)(C#N)C1(C#N)C#N)N(C)C (centres undefined) | -85* | 0% | -3% | 6%[15.4 µM]
Cc1cc(SCC(=O)NCc2ccccc2)nc(=O)[nH]1 | . | 1% | . | .
O=C(CCC1CCN(Cc2ccccc2)CC1)c1ccc2c(c1)NCCCC2 | -35 | . | . | .
O=C(Nc1ccc(S(=O)(=O)N2CCOCC2)cc1)c1cc(Cl)ccc1NS(=O)(=O)c1ccc(Cl)s1 | -34 | . | . | .
Cc1ccc(S(=O)(=O)NCCC(=O)N2CCN(S(=O)(=O)c3ccccc3)CC2)cc1C | -2 | 1% | -1% | 7%[15.4 µM]
Cc1ccc(NC(=O)C(Cc2c[nH]c3ccccc23)NC(=O)OCC(C)C)cc1 (centres undefined) | . | 1% | . | .
CCc1ccc(-c2nc3ccc(Br)cc3c(C(=O)O)c2C)s1 | -1 | 7.1µM* | 5% | ?
CCc1ccc(-n2c(Cc3ccccc3)nnc2SCc2nc(-c3cccs3)no2)cc1 | . | 1% | . | .
COc1ccc(N2CCN(C(=O)CCCCCn3c(=S)[nH]c4ccc(N5CCOCC5)cc4c3=O)CC2)cc1 | -98* | . | . | -20%
CC(C)CN1C(=O)c2ccc(C(=O)Nc3ccc(O)cc3C(=O)O)cc2C1=O | -3 | 1% | -20% | 10%[15.4 µM]
Cc1c(-c2ccccc2Br)nc2ccccc2c1C(=O)O | 4 | . | -4% | 5%
N#C/C(=C\c1cccnc1)C(=O)Nc1cccc2ccccc12 | -67* | -1% | 10% | ?
COc1ccc(C)cc1NC(=O)COC(=O)c1c(C)nn(-c2ccccc2)c1C | -11 | -1% | 40µM* | -43%
Fc1ccc(Br)cc1C1C=C(c2ccc(Br)s2)Nc2ncnn21 (centres undefined) | -68* | 9% | ? | -6%
CCOc1ccc(-c2csc(NC(=O)CSC3=NC(=O)CN3C(C)=O)n2)c2ccccc12 | -22 | -2% | 4% | -11%[15.4 µM]
NNC(=S)Nc1cccc(-c2n[nH]c(=S)o2)c1 | -8 | ? | 1% | 10µM*
CCOc1cc(/C=N/NC(=O)c2ccccc2-n2cccc2)ccc1O | -7 | 3% | 8% | 20%

Screening results as filed in PubChem.
